Reference: PubChem BioAssay (NCI)
Several values for one entry are separate records, joined by “and”; a condition that tells them apart may be missing. Equal values may be shown once. Compounds without any hit were thinned out: in the full panel of roughly 79,000, 15% have a hit. Activity calls are given as the source filed them. No stated cut-off is given here; in the data, active means growth inhibition above about 70%; inactive means the rest.

Legend:
[1] = NCI Yeast Anticancer Drug Screen. Data for the rad50 strain (AID 155);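 further: 0% = growth of vehicle-only cultures of the same strain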; details: S. cerevisiae rad50 strain growth inhibition; at 50.0 µM; stronger effect = higher value
In short: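 Yeast carrying a defined DNA repair defect were exposed to test compounds, and growth was compared with vehicle-treated controls to give percent inhibition.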

[2] = NCI Yeast Anticancer Drug Screen. Data for the mec2-1 strain (AID 157); details: S. cerevisiae mec2-1 strain, at 50.0 µM, stronger effect = higher value
In short: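 Using mec2-1 yeast: add compound, measure growth, express inhibition versus vehicle-treated cultures.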

[3] = NCI Yeast Anticancer Drug Screen. Data for the sgs1 mgt1 strain (AID 161);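 further: 0% = growth of cultures given vehicle only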; details: S. cerevisiae sgs1 mgt1 strain, at 50.0 µM, stronger effect = higher value
In short: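 Percent growth inhibition was derived by comparing compound-exposed mutant yeast with vehicle-exposed cultures. The strain carries alterations in DNA damage repair.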

[4] = NCI Yeast Anticancer Drug Screen. Data for the cln2 rad14 strain (AID 165);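 further: 0% = growth equal to vehicle treated cultures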; details: S. cerevisiae cln2 rad14 strain, at 50.0 µM, stronger effect = higher value
In short: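 Yeast strain cln2 rad14, bearing defects in cell cycle control and DNA repair, serves as the test system; values reflect growth inhibition compared with vehicle.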

[5] = NCI Yeast Anticancer Drug Screen. Data for the bub3 strain (AID 167); details: S. cerevisiae bub3 mutant strain, at 50.0 µM, stronger effect = higher value
In short: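 Compounds were applied to a genetically altered yeast strain carrying a cell-cycle control defect. Growth inhibition was scored against vehicle-treated controls.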

[6] = NCI Yeast Anticancer Drug Screen. Data for the mlh1 rad18 strain (AID 175); details: S. cerevisiae mlh1 rad18 strain growth inhibition; at 50.0 µM; stronger effect = higher value
In short: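 Steps: expose repair-defective yeast to compound; measure growth; express inhibition against vehicle-treated controls.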

Measured: growth inhibition

CC(C)[C@H](C)/C=C/[C@@H](C)C1CC[C@H]2[C@@]34C=C[C@]5(C[C@@H](O)CC[C@]5(C)[C@H]3CC[C@]12C)OO4 (stereo partly specified)
inactive: [1] 11.8% | [2] 19% | [3] -13.2% | [4] 2.15% | [5] -20.4% | [6] -31.6%

Cc1ccc(C2=NOP(c3ccccc3)(c3ccccc3)(c3ccccc3)C2)cc1
inactive: [1] 19.5% | [2] 2.7% | [3] 39% | [4] -37.8% | [5] 23.6%

[CH3][Sn]([CH3])([CH3])[O]C(=O)C(O)c1ccccc1 (stereo unspecified)
inactive: [1] 11.6% | [2] -7.7% | [3] 5.1% | [4] 9.4% | [5] -0.05% | [6] -2.3%

CNC(=O)Oc1ccccc1C(N)=O
inactive: [1] 10.4% | [2] -1.8% | [3] -14.8% | [4] -46.8% | [5] -4.55% | [6] 7.3%

CC(=O)Oc1ccc([As](=O)(O)O)cc1
inactive: [1] 5.55% | [2] -7.75% | [3] 3.75% | [4] -11.8% | [5] 10.4%

CN1CCN(C(=O)Cc2c[nH]c3ccccc23)CC1
inactive: [1] -1.25% | [2] 11.8% | [3] 2.9% | [4] -20.3% | [5] 9.35% | [6] 15.7%

CNC(=O)Oc1cccc(N=CN(C)C)c1
inactive: [1] 7.65% | [2] 1.05% | [3] 0% | [4] 9.9% | [5] -20.4% | [6] 16.7%

CC([NH-])C(C)[NH-].CC([NH-])C(C)[NH-].CC([NH-])C(C)[NH-].[Cr+6] (stereo unspecified)
inactive: [1] 9.9% | [2] 22.8% | [3] 10.7% | [4] 2% | [5] 1.9% | [6] 8.15%

CCC1(OC(=O)CNC)C(=O)OCc2c1cc1n(c2=O)Cc2cc3ccccc3nc2-1 (stereo unspecified)
inactive: [4] 60.2%
active: [1] 78.7% | [2] 83.7% | [3] 76.3% | [5] 72%

Nc1nc(N)c2cnnn2n1
inactive: [1] 18.1% | [2] -13.2% | [3] 17.3% | [4] 11.9% | [5] 4.05%

CC[CH2][Sn](=[O])[c]1ccccc1
active: [2] 72% | [6] 78.2%
inactive: [1] 61.6% | [3] 57.1% | [4] 42.3% | [5] 50.6%

CC(COC(=O)NCc1ccccc1)OC(N)=O (stereo unspecified)
inactive: [1] -1.05% | [2] -14.8% | [3] 13.1% | [4] -10.3% | [5] 1.15% | [6] -11.4%

CCOP(=O)(OCC)C(C#N)Cc1ccco1 (stereo unspecified)
inactive: [1] -19.2% | [2] -23.9% | [3] -14.1% | [4] -9.4% | [5] -4.1% | [6] 1.9%

c1ccc(-c2cccc(-c3ccccc3)c2)cc1
inactive: [1] 30.1% | [2] 15.3% | [3] 31.3% | [4] -0.6% | [5] 24.6% | [6] 44%

NNC(=S)S
inactive: [1] 27.9% and -11.3% and -7.8% | [2] 26.1% and -14.6% and -8.5% | [3] 6.1% and -1.65% and -21.6% | [4] 22.2% and -24.2% and -21.7% | [5] 26.2% and 9.35% and -27% | [6] 5.3% and -2.15% and -45.4%

CCC[CH2][Sn]1([CH2]CCC)[O]C(=O)c2ccc(N)cc2[O]1
active: [1] 87.3% | [2] 92.5% | [3] 89.5% | [4] 89.4% | [5] 89.1%

N#CS.N=C=S.N=C=S.[Cu+2].[NH2-].[NH2-].[NH2-].[NH2-].c1ccc2ncccc2c1
inactive: [1] -10.4% | [2] -16.6% | [3] -24.2% | [4] 26.2% | [5] -9.6%

Cc1cc(C)n(-c2nc3ccccc3c(=O)n2-c2ccccc2)n1
inactive: [1] -2.9% | [2] -2.75% | [3] -14.5% | [4] 0.4% | [5] -7.75% | [6] -16.9%

CCCCc1ccc(N=C(N)N)cc1
inactive: [1] 25.6% | [2] 9.35% | [3] 19.4% | [4] 8.3% | [5] 12.2% | [6] -1.95%

[Pt].c1ccc([PH+](CC[PH+](CC[PH+](c2ccccc2)c2ccccc2)c2ccccc2)CC[PH+](c2ccccc2)c2ccccc2)cc1 (stereo unspecified)
inactive: [1] 22.8% | [2] 14.3% | [3] 25.6% | [4] 8.6% | [5] 16.6% | [6] 8.75%

O=C([O-])CC(=O)[O-].[NH-][C@@H]1CCCC[C@H]1[NH-].[Pt+4]
inactive: [1] -14.2% | [2] -15.5% | [3] -24.5% | [4] -25.1% | [5] -24.5%

CCN1C(=O)C(=C/C=C/c2ccc([N+](=O)[O-])cc2)C(=O)N(CC)C1=S
inactive: [1] 8.55% | [2] 9.95% | [3] 19.1% | [4] 19.9% | [5] 18.6%

CCOP(=O)(OCC)/C(C#N)=C/c1cc(O)ccc1O
inactive: [1] -34.2% | [2] -35.1% | [3] -51.9% | [4] -10.2% | [5] -47.9%

CC1=C[C@H]2O[C@@H]3[C@H](O)[C@@H](O)[C@](C)(C2(COC(=O)CCl)CC1)[C@@]31CO1 (stereo partly specified)
active: [1] 87% | [2] 89.7% | [3] 87.7% | [4] 90.2% | [5] 88.5%

N/C(=N\S(=O)(=O)c1ccccc1)N[N+](=O)[O-]
inactive: [1] 5.15% and -5.6% | [2] -1.15% and -8.9% | [3] -9.05% and -5.2% | [4] -39.2% and -2.6% | [5] -9.25% and 7.05% | [6] 4.45% and -9.75%

CCCC(C)OP(=O)(OCC)OCC (stereo unspecified)
inactive: [1] 2.2% | [2] -2.7% | [3] -5.35% | [4] -48.4% | [5] 14.4%

O=C(O)c1cc[c]([Hg][S]c2ncnc3nc[nH]c23)cc1
active: [1] 99% | [2] 98.3% | [3] 98.6% | [4] 98.2% | [5] 97.5% | [6] 98.9%

CCC(C)C1NC(=O)C2CCCN2C(=O)C(CC2CO2)OC(=O)CCNC(=O)C(C)N(C)C(=O)C(C(C)C)N(C)C1=O (stereo unspecified)
inactive: [1] 55.1% | [2] 5.15% | [3] 41.2% | [4] 31.6% | [5] 36%

COc1ccc2nc3cc(Cl)ccc3c(NCCCN(CCCl)CCCl)c2c1
inactive: [1] 51% | [2] 19.2% | [3] 37.2% | [4] 34.2% | [5] 7.6%

O=P(c1ccccc1)(c1ccccc1)c1ccccc1.O=P(c1ccccc1)(c1ccccc1)c1ccccc1.O=P(c1ccccc1)(c1ccccc1)c1ccccc1.O=P(c1ccccc1)(c1ccccc1)c1ccccc1.[Co+2].[O-][Cl+3]([O-])([O-])O
inactive: [1] 22.7% | [2] 3.45% | [3] 17.9% | [4] 20.9% | [5] 13.8% | [6] 16.3%

[CH3][Sn]1([CH3])[O]C(=O)c2ccccc2C(=O)[O]1
inactive: [1] 6.8% | [2] 15.7% | [3] 23.6% | [4] -13.4% | [5] -13.4% | [6] -13.8%

C=C1CC2CC[C@@]34CC5O[C@@H]6C(O[C@H]7CC[C@H](CC(=O)OC8C(C)C9OC%10C[C@]%11(C[C@@H]%12O[C@]%13(CC(C)[C@@H]%14O[C@H](C(O)CC(O)CO)C[C@@H]%14O%13)CC(C)[C@@H]%12O%11)OC%10CC9O[C@H]8C[C@H]8OC(CC[C@@H]1O2)C[C@@H](C)C8=C)OC7[C@@H]6O3)[C@H]5O4 (stereo partly specified)
active: [1] 87.3% | [2] 91.1% | [3] 90.6% | [4] 83.7% | [5] 91.1%
inactive: [6] 69.8%

Cc1nc2ccccc2[se]1
inactive: [1] -33.4% | [2] -32.5% | [3] -3.5% | [4] 3.5% | [5] 35.7% | [6] -18.1%

O=C([O-])C[SH2+].[Co+3].[NH-]CC[NH-].[NH-]CC[NH-].[O-][Cl+3]([O-])([O-])O
inactive: [1] 7.4% | [2] 20.1% | [3] 14.3% | [4] -16.6% | [5] 17.4% | [6] 20.4%

c1ccc(C2=NCN3CC23c2ccccc2)cc1 (stereo unspecified)
inactive: [1] -3.6% | [2] 2.2% | [3] 14.4% | [4] 13.4% | [5] -48.8% | [6] 3.45%

Cc1nc2cccc(F)c2c(=O)n1-c1nnc(C2CC2)s1
inactive: [1] -28.6% | [2] -23.5% | [3] -20.2% | [4] 13.5% | [5] -41.2% | [6] -9.05%

CC1N=NNN1C (stereo unspecified)
inactive: [1] -1.8% | [2] -9.7% | [3] -2.3% | [4] -5.9% | [5] 8.75% | [6] -8.65%

O=C1C2CCN(CC2)C1Cn1cnc2c(Cl)ncnc21 (stereo unspecified)
inactive: [1] -3.9% | [2] 4.1% | [3] -4.35% | [4] -0.55% | [5] -2.55% | [6] -0.75%

Cc1cc(NC(=O)CCc2ccc(N3C(N)=NC(N)=NC3(C)C)cc2Cl)ccc1S(=O)(=O)F
inactive: [4] 4.55% | [5] 54%
active: [1] 72.5% | [2] 94.1% | [3] 94.7% | [6] 83.3%

NC(=NCc1ccccc1)N[N+](=O)[O-]
inactive: [1] -7.3% | [2] 3.65% | [3] -10.6% | [4] 17.7% | [5] 30.7% | [6] -3.15%

O=P(O)(O)SP(=O)(O)O.[Co]
inactive: [1] 22.2% | [2] 6.9% | [3] 11.2% | [4] -8.9% | [5] -12.8% | [6] 14.2%

C/C(=N\N(C)C)C(CN(C)C)C(c1ccccc1)c1c(O)c2ccccc2oc1=O (stereo unspecified)
inactive: [1] 16.8% | [2] -18.5% | [3] 13.8% | [4] 1.5% | [5] 37.8% | [6] 18.9%

COc1ccc(CCN(C)Cc2cccc(OC)c2OC)cc1OC
inactive: [1] -17.1% | [2] -5.85% | [3] -3.85% | [4] -0.95% | [5] -16.1% | [6] -2.1%

Cc1cccc(C)c1[S][Pb][S]c1c(C)cccc1C
inactive: [1] -0.6% | [2] -3.75% | [3] -7.9% | [4] -0.75% | [5] -2.05% | [6] -17.4%
